From PubChem BioAssay
Unmarked numbers belong to inactive results. Activity calls are given as the source filed them.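 Rule for the calls: active = inhibition of the reporter signal at or above 50%; inactive = inhibition below 50%.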

Test: inhibitors of poly I:C-induced TLR3 signaling, primary screen, cell-based, poly I:C stimulus, luciferase, 10K MLSCN set (AID 602277)
Settings: HEK293-TLR3 RL24 IRF3 luciferase reporter, at 10 µM, active compounds read high

Question: Which inhibition does the source give for `CCCCOc1ccc(-c2nnn(C(C)(C)C(=O)OC)n2)cc1` here?
Answer: -125%

Question: For `O=c1c2nnn(Cc3ccc(Cl)cc3)c2ncn1Cc1ccc(F)cc1`, which inhibition is on record?
Answer: 20.6%

Question: Which inhibition does the source give for `COc1cc(C2C(C#N)=C(N)OC3=C2C(=O)CC(C)(C)C3)ccc1OC(=O)N1CCOCC1` (stereo not given) here?
Answer: 11.1%

Question: With `CCOC(=O)c1[nH]c(C)c(C(=O)Nc2ccc(C)cc2C)c1C` as the compound, how does the inhibition read?
Answer: 16.3%

Question: For `Cn1cccc1Cc1nnc(SCC(N)=O)n1-c1ccc(F)cc1`, which inhibition is on record?
Answer: 24.3%

Question: With `COc1cccc(OCCn2ccnc2)c1` as the compound, how does the inhibition read?
Answer: -3.22%

Question: For `COc1ccc(CCNC(=O)c2cc(C(C)C)on2)cc1OC`, which inhibition is on record?
Answer: 18.2%

Question: For `CC(CN1CCCCC1)OC(=O)c1ccc2c(c1)OCO2` (stereo not given), which inhibition is on record?
Answer: -0.512%

Question: For `COc1ccc(NC(=O)c2oc3ccc(S(=O)(=O)N4CCC5(CC4)OCCO5)cc3c2C)cc1`, which inhibition is on record?
Answer: 10.5%

Question: For `CC1CCc2c(sc3c2C2=NS(=O)(=O)CCN2C=N3)C1` (stereo not given), which inhibition is on record?
Answer: 33.3%

Question: For `COc1ccc(/C=N/n2cnnc2SCc2ccc(OC)cc2)cc1`, which inhibition is on record?
Answer: 0.256%

Question: For `CCn1c(CCNC(=O)c2cccs2)nnc1SCC(=O)c1ccc(OC)cc1`, which inhibition is on record?
Answer: -7.83%

Question: For `Cc1ccc2c(c1)C(N1CCCC1=O)CC(c1ccco1)N2` (stereo not given), which inhibition is on record?
Answer: 98.9% (active)

Question: For `Cc1sc2nc(SCC(=O)Nc3c(C)n(C)n(-c4ccccc4)c3=O)n(C)c(=O)c2c1C`, which inhibition is on record?
Answer: -5.09%

Question: Which inhibition does the source give for `COCCN(CCOC)C(=O)c1sc2nc(-c3ccccc3)cn2c1C` here?
Answer: 7.03%

Question: Which inhibition does the source give for `CCc1ccccc1NC(=O)C(CC)Sc1nc2cc3c(cc2c(=O)n1Cc1ccco1)OCO3` (stereo not given) here?
Answer: 22.3%

Question: Which inhibition does the source give for `CCc1c(C(=O)Nc2ncn(Cc3cccc(C)c3)n2)csc1C` here?
Answer: 15.5%

Question: Which inhibition does the source give for `CCC(=O)N1CCN(c2nc(-c3ccccc3)c3c(c2C#N)CCCC3)CC1` here?
Answer: 44.4%

Question: For `COc1ccc(S(=O)(=O)N(C)CC(=O)N2CCCCC2)cc1Cl`, which inhibition is on record?
Answer: 15%

Question: With `CN(CC(=O)N1CCCCC1)S(=O)(=O)c1cccc2cccnc12` as the compound, how does the inhibition read?
Answer: 25.4%

Question: With `CS(=O)(=O)N(CC(=O)Nc1cccc(F)c1)Cc1ccccc1` as the compound, how does the inhibition read?
Answer: 30.7%

Question: With `O=S(=O)(c1cccc(S(=O)(=O)N2CCC(N3CCCCC3)CC2)c1)N1CCOCC1` as the compound, how does the inhibition read?
Answer: 28.4%

Question: For `Cc1ccc(-c2nc3cc(N)ccc3o2)cc1`, which inhibition is on record?
Answer: -58.1%

Question: For `COc1ccc(OC)c(C(=O)CSc2nc3ncccc3[nH]2)c1`, which inhibition is on record?
Answer: -19.6%

Question: Which inhibition does the source give for `O=C1c2ccccc2C(Nc2ccc3c(c2)OCO3)N1Cc1ccc2c(c1)OCO2` (stereo not given) here?
Answer: 27.2%

Question: For `COc1ccc(-c2nc(C)c(C(C)=O)n2O)cc1OC`, which inhibition is on record?
Answer: 10.1%

Question: With `CCOc1ccc(N(CC(=O)Nc2ccc(F)c(F)c2)S(=O)(=O)c2c(C)noc2C)cc1` as the compound, how does the inhibition read?
Answer: 30.3%

Question: For `CC(=O)Nc1ccc(NS(=O)(=O)c2ccc(Cl)c(C(=O)O)c2)cc1`, which inhibition is on record?
Answer: 20.4%

Question: For `CC(=O)c1cccc(NC(=O)CCNS(=O)(=O)c2cccc3nsnc23)c1`, which inhibition is on record?
Answer: 17.2%

Question: With `CCOc1ccccc1-n1nnnc1SCC(=O)Nc1cc2oc3ccccc3c2cc1OC` as the compound, how does the inhibition read?
Answer: 15.7%

Question: Which inhibition does the source give for `COc1cccc(NC(=O)CSc2nnc(Cc3cccn3C)n2-c2ccc(F)cc2)c1` here?
Answer: 15.6%

Question: For `CCN1CCN(c2nc(C)nc3c2sc(=S)n3C)CC1`, which inhibition is on record?
Answer: 18%

Question: For `CCCc1[nH]nc2c1C(c1cn[nH]c1-c1ccc(F)cc1)C(C#N)=C(N)O2` (stereo not given), which inhibition is on record?
Answer: 23.5%

Question: For `COC(=O)c1sc(N)c(C(=O)OC)c1COC(=O)C1CC(=O)N(Cc2ccco2)C1` (stereo not given), which inhibition is on record?
Answer: 11.9%

Question: With `COC(=O)CCC(NC(=O)c1cc(-c2ccc3c(c2)OCCO3)oc1C)C(=O)OC` (stereo not given) as the compound, how does the inhibition read?
Answer: -6.77%

Question: For `CSc1cccc(NC(=O)CN(C)S(=O)(=O)c2ccccc2)c1`, which inhibition is on record?
Answer: -6.52%

Question: With `CC(C)c1nnc(NC(=O)Cc2cccs2)s1` as the compound, how does the inhibition read?
Answer: 22.9%

Question: With `COc1ccc(NC(=O)CSc2nc3c(c(=O)n2-c2ccc(F)cc2)SCC3)c(OC)c1` as the compound, how does the inhibition read?
Answer: 26.7%

Question: With `CC(C)(CO)NC(=O)CCCOc1ccc(Cl)cc1Cl` as the compound, how does the inhibition read?
Answer: -47.8%

Question: With `Cc1cc(C)n(-c2ccc(N3CCOCC3)nn2)n1` as the compound, how does the inhibition read?
Answer: -11.9%
